Laboratory results as given in PubChem BioAssay (EPA / NIEHS).
Records with an inconclusive call do not appear. Active and inactive are the calls of the source. The calls were made as follows: active = hit-call score of the fitted dose curve at least 0.9, where 1 is the maximum; inconclusive = response in the unintended direction; inactive = score below 0.9.

What was measured:
[1] = biological target: human CYP2C9, CYP2C9 (gene 1559) (UniProt P11712); test: NVS_ADME_hCYP2C9: NovaScreen (NVS) CYP450-related Enzyme Activity (ADME) Assay for human CYP2C9 (AID 2283108)
Sequence of human CYP2C9, CYP2C9 (gene 1559) (P11712 whole entry, looked up): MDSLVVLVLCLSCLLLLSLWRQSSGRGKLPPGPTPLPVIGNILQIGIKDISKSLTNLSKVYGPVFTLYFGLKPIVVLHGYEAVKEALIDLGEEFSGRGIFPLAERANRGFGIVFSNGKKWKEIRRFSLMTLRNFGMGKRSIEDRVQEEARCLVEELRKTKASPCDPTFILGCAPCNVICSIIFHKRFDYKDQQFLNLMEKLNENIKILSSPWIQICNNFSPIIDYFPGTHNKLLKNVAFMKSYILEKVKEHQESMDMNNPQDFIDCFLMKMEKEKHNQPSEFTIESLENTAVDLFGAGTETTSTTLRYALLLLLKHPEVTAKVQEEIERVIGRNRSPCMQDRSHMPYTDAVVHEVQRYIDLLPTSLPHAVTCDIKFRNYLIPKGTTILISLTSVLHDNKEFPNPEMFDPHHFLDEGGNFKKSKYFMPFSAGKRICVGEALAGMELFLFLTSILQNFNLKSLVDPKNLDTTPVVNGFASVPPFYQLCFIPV
Summary of the method: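 Fluorescence readout of CYP2C9 activity (SF9-expressed human enzyme) at 0.75 h. The primary screen used 10 uM in duplicate, with concentration-response follow-up for actives; acetonitrile was the negative control.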

[2] = biological target: Cytochrome P450 2C19 (Homo sapiens) (UniProt P33261); test: NVS_ADME_hCYP2C19: NovaScreen (NVS) CYP450-related Enzyme Activity (ADME) Assay for human CYP2C19 (AID 2283113);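 as to AC50: potency for inhibition seen as loss of fluorescent signal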
Summary of the method: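 Compounds first screened in duplicate at 10 uM, then confirmed in concentration series. Insect-cell-expressed human CYP2C19 turned over a fluorogenic substrate, and fluorescence was read after 1 h. Inhibition taken as signal loss relative to acetonitrile.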

[3] = biological target: human AKT serine/threonine Kinase 1 (AKT1), AKT1 (gene 207) (UniProt P31749); test: NVS_ENZ_hAKT1: NovaScreen (NVS) Enzymatic Assay for human AKT serine/threonine Kinase 1 (AKT1) (AID 2283138)
Sequence of human AKT serine/threonine Kinase 1 (AKT1), AKT1 (gene 207) (P31749 whole entry, looked up): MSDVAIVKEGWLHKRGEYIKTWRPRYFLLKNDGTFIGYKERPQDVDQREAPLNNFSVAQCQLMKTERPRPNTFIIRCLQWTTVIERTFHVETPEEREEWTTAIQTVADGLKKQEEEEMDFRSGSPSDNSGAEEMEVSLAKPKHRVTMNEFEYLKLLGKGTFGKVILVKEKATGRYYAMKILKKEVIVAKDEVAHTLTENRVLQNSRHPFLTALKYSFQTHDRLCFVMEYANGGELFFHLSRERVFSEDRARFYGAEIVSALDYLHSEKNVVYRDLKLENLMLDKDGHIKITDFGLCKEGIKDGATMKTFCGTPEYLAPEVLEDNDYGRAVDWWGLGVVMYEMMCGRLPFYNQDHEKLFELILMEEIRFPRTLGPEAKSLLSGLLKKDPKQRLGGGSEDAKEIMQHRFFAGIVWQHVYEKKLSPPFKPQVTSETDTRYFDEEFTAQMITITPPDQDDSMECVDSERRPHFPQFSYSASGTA
Summary of the method: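 Screening first at 25 uM (duplicate), with threshold-passing chemicals re-tested in concentration series to a 50 uM maximum. Kinase activity read by fluorescence with mobility-shift separation of substrate and product, 1 h after dosing, DMSO baseline.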

[4] = biological target: human Beta-secretase (BACE), BACE1 (gene 23621) (UniProt P56817); test: NVS_ENZ_hBACE: NovaScreen (NVS) Enzymatic Assay for human Beta-secretase (BACE) (AID 2283140);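 also: hits are inhibitors that reduce fluorescent substrate signal versus DMSO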
Sequence of human Beta-secretase (BACE), BACE1 (gene 23621) (P56817 whole entry, looked up): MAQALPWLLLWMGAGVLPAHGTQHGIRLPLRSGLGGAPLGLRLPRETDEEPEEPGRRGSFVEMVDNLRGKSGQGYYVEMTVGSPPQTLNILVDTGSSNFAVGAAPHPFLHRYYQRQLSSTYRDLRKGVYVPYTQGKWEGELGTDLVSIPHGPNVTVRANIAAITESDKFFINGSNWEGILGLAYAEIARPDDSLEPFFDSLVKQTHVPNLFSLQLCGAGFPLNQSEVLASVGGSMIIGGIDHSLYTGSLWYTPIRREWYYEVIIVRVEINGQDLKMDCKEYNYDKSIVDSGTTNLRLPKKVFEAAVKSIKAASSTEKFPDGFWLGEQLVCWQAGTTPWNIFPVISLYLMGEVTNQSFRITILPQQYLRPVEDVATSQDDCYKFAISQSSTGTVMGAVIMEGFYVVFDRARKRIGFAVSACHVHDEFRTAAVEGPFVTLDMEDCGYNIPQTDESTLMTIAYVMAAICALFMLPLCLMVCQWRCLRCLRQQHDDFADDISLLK
Summary of the method: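 Enzyme from SF9 cells was incubated 1 hour with compound and fluorogenic substrate, activity read by fluorescence. Single-concentration duplicates at 25 uM preceded concentration-response follow-up; fitting relative to DMSO baseline.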

[5] = biological target: human AKT serine/threonine Kinase 2 (AKT2), AKT2 (gene 208) (UniProt P31751); test: NVS_ENZ_hAKT2: NovaScreen (NVS) Enzymatic Assay for human AKT serine/threonine Kinase 2 (AKT2) (AID 2283141)
Summary of the method: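 Cell-free fluorescence/electrophoretic mobility shift readout of recombinant human AKT2 activity, 1 h after chemical dosing. Duplicate primary screen at 25 uM, then singleton concentration-response up to 50 uM; loss of signal versus DMSO baseline.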

CDK2 (gene 1017) = CDK2 (gene 1017) (UniProt P24941); test: NVS_ENZ_hCDK2: NovaScreen (NVS) Enzymatic Assay for human Cyclin-Cependent Kinase 2 (CDK2) (AID 2283144)
Summary of the method: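 Compounds screened in duplicate at 25 uM, then in singleton concentration-response to a maximum of 50 uM, against recombinant CDK2; kinase activity read 1 hr after dosing by fluorescence with mobility-shift separation of substrate and product.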

[6] = biological target: human Casein Kinase 1-delta (CK1D), CSNK1D (gene 1453) (UniProt P48730); test: NVS_ENZ_hCK1D: NovaScreen (NVS) Enzymatic Assay for human Casein Kinase 1-delta (CK1D) (AID 2283148)
Sequence of human Casein Kinase 1-delta (CK1D), CSNK1D (gene 1453) (P48730 whole entry, looked up): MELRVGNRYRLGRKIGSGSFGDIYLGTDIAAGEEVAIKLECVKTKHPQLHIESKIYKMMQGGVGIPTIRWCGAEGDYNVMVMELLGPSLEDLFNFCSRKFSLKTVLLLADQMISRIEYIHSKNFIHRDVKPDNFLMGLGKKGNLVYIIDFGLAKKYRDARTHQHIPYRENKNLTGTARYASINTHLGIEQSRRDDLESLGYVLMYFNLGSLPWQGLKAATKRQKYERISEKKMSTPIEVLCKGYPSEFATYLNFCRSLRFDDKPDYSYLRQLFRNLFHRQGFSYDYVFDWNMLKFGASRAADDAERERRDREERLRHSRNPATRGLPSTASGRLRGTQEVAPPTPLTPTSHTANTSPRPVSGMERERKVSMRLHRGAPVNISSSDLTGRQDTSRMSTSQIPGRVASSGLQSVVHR
Summary of the method: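 Recombinant human CK1-delta, cell-free; fluorescent substrate with electrophoretic mobility-shift separation of product, read 1 h after dosing. Single 25 uM duplicate screen, then concentration-response up to 50 uM; loss of signal vs DMSO.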

[7] = biological target: human Colony Stimulating Factor 1 Receptor (CSF1R), CSF1R (gene 1436) (UniProt P07333); test: NVS_ENZ_hCSF1R: NovaScreen (NVS) Enzymatic Assay for human Colony Stimulating Factor 1 Receptor (CSF1R) (AID 2283150)
Summary of the method: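 Compounds screened in duplicate at 25 uM, then concentration-response (top 50 uM) for those passing threshold such as 30% inhibition; recombinant CSF1R activity measured 1 h post-dosing via fluorescent substrate/product mobility-shift separation, loss of signal versus DMSO.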

[8] = biological target: human Elastase, ELANE (gene 1991) (UniProt P08246); test: NVS_ENZ_hElastase: NovaScreen (NVS) Enzymatic Assay for human Elastase (AID 2283153)
Sequence of human Elastase, ELANE (gene 1991) (P08246 whole entry, looked up): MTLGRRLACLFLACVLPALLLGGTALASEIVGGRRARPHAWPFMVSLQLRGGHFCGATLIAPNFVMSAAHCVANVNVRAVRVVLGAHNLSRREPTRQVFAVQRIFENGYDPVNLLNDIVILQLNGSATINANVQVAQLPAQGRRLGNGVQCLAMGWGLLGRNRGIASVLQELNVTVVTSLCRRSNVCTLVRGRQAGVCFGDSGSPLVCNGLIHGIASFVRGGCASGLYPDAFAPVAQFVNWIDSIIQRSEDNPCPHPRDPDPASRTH
Summary of the method: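 Concentration-response to 50 uM max, run singly for chemicals passing a threshold (e.g., 30% inhibition) in a duplicate 25 uM single-point screen. Neutrophil-derived human elastase, absorbance read-out of enzyme activity at 1.5 h; DMSO baseline.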

[9] = biological target: human CYP2D6, CYP2D6 (gene 1565) (UniProt P10635); test: NVS_ADME_hCYP2D6: NovaScreen (NVS) CYP450-related Enzyme Activity (ADME) Assay for human CYP2D6 (AID 2283107)
Sequence of human CYP2D6, CYP2D6 (gene 1565) (P10635 whole entry, looked up): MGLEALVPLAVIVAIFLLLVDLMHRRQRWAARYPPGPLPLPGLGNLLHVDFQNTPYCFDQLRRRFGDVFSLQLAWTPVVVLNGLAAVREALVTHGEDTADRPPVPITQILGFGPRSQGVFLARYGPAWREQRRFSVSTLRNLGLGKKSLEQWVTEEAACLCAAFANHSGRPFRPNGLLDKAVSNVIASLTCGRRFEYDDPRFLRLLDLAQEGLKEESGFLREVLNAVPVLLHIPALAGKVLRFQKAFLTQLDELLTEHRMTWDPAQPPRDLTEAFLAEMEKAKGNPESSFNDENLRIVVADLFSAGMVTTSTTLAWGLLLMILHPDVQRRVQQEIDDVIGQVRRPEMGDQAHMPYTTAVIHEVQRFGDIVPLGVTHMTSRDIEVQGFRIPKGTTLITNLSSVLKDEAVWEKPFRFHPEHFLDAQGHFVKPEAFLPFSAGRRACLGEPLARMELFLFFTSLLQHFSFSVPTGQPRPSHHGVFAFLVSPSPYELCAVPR
Summary of the method: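 Fluorescence readout of recombinant CYP2D6 (insect-cell derived) activity after 1 h incubation with test chemical. Acetonitrile served as baseline, loss-of-signal direction. Single-concentration duplicate screening at 10 uM preceded concentration-response retesting.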

[10] = biological target: human CYP1A2, CYP1A2 (gene 1544) (UniProt P05177); test: NVS_ADME_hCYP1A2: NovaScreen (NVS) CYP450-related Enzyme Activity (ADME) Assay for human CYP1A2 (AID 2283102);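 also: potency for inhibition since loss of fluorescence marks reduced CYP1A2 activity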
Sequence of human CYP1A2, CYP1A2 (gene 1544) (P05177 whole entry, looked up): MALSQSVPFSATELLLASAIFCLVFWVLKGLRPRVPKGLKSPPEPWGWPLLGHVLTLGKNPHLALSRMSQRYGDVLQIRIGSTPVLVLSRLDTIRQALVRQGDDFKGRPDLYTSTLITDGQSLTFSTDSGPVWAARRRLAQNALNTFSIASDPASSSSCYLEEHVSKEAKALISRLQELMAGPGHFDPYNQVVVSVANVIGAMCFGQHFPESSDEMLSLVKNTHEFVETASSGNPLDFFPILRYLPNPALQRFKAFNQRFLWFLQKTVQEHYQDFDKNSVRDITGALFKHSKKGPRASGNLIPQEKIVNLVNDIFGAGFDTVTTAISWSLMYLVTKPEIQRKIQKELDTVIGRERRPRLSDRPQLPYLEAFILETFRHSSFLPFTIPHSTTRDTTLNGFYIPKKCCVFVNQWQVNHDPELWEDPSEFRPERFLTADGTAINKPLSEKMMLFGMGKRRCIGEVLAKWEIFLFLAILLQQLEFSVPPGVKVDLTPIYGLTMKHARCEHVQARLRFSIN
Summary of the method: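 Enzyme activity of insect-cell-expressed human CYP1A2 measured by fluorescence 0.5 h after compound addition, relative to acetonitrile. Compounds first tested in duplicate at 10 uM, actives followed up in concentration series.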

[11] = biological target: Cytochrome P450 3A4 (Homo sapiens) (UniProt P08684); test: NVS_ADME_hCYP3A4: NovaScreen (NVS) CYP450-related Enzyme Activity (ADME) Assay for human CYP3A4 (AID 2283110)
Sequence of Cytochrome P450 3A4 (Homo sapiens) (P08684 whole entry, looked up): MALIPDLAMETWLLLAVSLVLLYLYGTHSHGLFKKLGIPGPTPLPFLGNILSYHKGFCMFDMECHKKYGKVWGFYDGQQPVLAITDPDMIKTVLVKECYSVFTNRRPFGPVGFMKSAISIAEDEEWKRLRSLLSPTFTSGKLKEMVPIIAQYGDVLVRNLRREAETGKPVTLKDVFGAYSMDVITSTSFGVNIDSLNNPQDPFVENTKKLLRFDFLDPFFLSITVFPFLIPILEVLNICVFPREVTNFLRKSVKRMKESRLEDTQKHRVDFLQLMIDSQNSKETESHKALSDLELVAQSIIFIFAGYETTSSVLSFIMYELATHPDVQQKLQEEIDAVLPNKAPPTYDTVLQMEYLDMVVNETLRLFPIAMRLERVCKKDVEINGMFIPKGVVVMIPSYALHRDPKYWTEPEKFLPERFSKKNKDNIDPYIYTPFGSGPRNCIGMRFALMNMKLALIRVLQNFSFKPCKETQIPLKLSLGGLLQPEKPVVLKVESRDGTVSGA
Summary of the method: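 Compounds screened in duplicate at 10 uM, with follow-up concentration-response for actives, against insect-cell-expressed recombinant enzyme. Activity read by fluorescence 0.33 h after dosing; loss of signal versus acetonitrile control indicates inhibition.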

[12] = biological target: human Caspase 5 (CASP5), CASP5 (gene 838) (UniProt P51878); test: NVS_ENZ_hCASP5: NovaScreen (NVS) Enzymatic Assay for human Caspase 5 (CASP5) (AID 2283137)
Sequence of human Caspase 5 (CASP5), CASP5 (gene 838) (P51878 whole entry, looked up): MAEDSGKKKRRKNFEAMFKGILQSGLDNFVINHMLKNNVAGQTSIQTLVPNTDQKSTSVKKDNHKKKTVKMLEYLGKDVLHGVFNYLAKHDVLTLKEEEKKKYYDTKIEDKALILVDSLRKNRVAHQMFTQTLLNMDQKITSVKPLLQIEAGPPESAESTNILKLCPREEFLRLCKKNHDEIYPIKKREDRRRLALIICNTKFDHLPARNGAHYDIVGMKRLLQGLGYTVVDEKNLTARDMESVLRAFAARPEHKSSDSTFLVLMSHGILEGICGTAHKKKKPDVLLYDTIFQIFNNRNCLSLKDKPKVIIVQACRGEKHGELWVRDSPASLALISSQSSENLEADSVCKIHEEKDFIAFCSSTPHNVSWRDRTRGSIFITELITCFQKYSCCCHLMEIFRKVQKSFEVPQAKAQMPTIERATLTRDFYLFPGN
Summary of the method: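 Loss of fluorescent signal versus DMSO scored for E. coli-derived human CASP5 cleaving a fluorescent substrate, 2 h post-dosing; compounds first tested at 25 uM in duplicate, hits rerun in concentration series with 50 uM top concentration.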

[13] = biological target: human Dual Specificity Protein Phosphatase 3 (DUSP3), DUSP3 (gene 1845) (UniProt P51452); test: NVS_ENZ_hDUSP3: NovaScreen (NVS) Enzymatic Assay for human Dual Specificity Protein Phosphatase 3 (DUSP3) (AID 2283152);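 also: phosphatase activity of recombinant human DUSP3 on a fluorogenic substrate without cells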
Sequence of human Dual Specificity Protein Phosphatase 3 (DUSP3), DUSP3 (gene 1845) (P51452 whole entry, looked up): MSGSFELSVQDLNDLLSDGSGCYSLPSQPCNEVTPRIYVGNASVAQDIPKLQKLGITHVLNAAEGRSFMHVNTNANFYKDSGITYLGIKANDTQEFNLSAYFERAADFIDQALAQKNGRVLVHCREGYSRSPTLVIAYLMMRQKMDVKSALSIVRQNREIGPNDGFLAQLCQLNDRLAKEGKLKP
Summary of the method: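 Cell-free fluorescence-intensity enzyme activity assay with recombinant protein and substrate; loss of signal fitted relative to DMSO baseline. Primary screen in duplicate at 25 uM, actives then run in concentration series; measured 0 h after dosing.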

[14] = biological target: human Esterase Plasma (ES), BCHE (gene 590) (UniProt P06276); test: NVS_ENZ_hES: NovaScreen (NVS) Enzymatic Assay for human Esterase Plasma (ES) (AID 2283157)
Sequence of human Esterase Plasma (ES), BCHE (gene 590) (P06276 whole entry, looked up): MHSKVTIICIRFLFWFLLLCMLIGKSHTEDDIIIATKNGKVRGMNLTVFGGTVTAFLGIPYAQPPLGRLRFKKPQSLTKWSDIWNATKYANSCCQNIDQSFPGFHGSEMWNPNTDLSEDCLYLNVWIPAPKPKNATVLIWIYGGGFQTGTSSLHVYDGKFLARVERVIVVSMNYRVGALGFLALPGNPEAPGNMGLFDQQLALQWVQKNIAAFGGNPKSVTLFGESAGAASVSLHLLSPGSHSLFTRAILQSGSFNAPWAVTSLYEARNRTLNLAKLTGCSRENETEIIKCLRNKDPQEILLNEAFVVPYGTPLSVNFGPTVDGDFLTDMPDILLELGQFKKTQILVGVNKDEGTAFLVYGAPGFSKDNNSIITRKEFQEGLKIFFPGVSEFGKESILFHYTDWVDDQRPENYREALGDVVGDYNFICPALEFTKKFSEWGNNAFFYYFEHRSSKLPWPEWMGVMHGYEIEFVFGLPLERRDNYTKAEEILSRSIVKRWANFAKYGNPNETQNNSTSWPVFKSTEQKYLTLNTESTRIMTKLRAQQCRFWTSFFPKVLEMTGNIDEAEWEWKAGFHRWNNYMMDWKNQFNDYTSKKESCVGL
Summary of the method: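 Primary single-concentration screen at 25 uM in duplicate, then concentration-response to a 50 uM top dose. Human plasma esterase activity detected colorimetrically after 0.25 h incubation, with DMSO as baseline.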

Caspase-3 (Homo sapiens) = Caspase-3 (Homo sapiens) (UniProt P42574); test: NVS_ENZ_hCASP3: NovaScreen (NVS) Enzymatic Assay for human Caspase 3 (CASP3) (AID 2283139)
Summary of the method: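 Single-concentration screening at 25 uM in duplicate, with concentration-response follow-up to a 50 uM maximum for chemicals passing the threshold. Caspase-3 (human, E. coli-expressed) activity was read as substrate fluorescence after 1 h, with loss of signal relative to DMSO.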

[15] = biological target: human Caspase 4 (CASP4), CASP4 (gene 837) (UniProt P49662); test: NVS_ENZ_hCASP4: NovaScreen (NVS) Enzymatic Assay for human Caspase 4 (CASP4) (AID 2283143)
Summary of the method: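 Compounds were first tested in duplicate at 25 uM, and hits were titrated singly to a 50 uM maximum. Recombinant protease from E. coli was read by fluorescence 2 h post-dose, and activity loss was fitted against the DMSO baseline.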

[16] = biological target: human Caspase 8 (CASP8), CASP8 (gene 841) (UniProt Q14790); test: NVS_ENZ_hCASP8: NovaScreen (NVS) Enzymatic Assay for human Caspase 8 (CASP8) (AID 2283146)
Summary of the method: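 The primary screen tested compounds in duplicate at a single 25 uM concentration, with actives followed up in concentration series. Activity of recombinant (E. coli) protease was measured by fluorescence 1 h post-dose, as signal loss against DMSO.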

[17] = biological target: human Ephrin type-A Receptor 1 (EphA1), EPHA1 (gene 2041) (UniProt P21709); test: NVS_ENZ_hEphA1: NovaScreen (NVS) Enzymatic Assay for human Ephrin type-A Receptor 1 (EphA1) (AID 2283158);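 also: activity is signal loss versus DMSO meaning EphA1 kinase inhibition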
Summary of the method: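 Fluorescent substrate conversion, resolved by mobility-shift separation, measured 1 hour post-dosing using recombinant enzyme; signal loss relative to DMSO baseline. Single-concentration duplicates at 25 uM preceded singleton concentration series topping at 50 uM.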

Measured: AC50

CC[C@H](c1ccc(O)cc1)[C@@H](CC)c1ccc(O)cc1
active: [1] 0.295 µM | [2] 5.22 µM

CCCCCCCCCCCCc1ccccc1S(=O)(=O)O
active: [1] 5.06 µM | [3] 29.1 µM | [4] 2.23 µM | [5] 40.2 µM | [6] 17.4 µM | [7] 17.3 µM | [8] 38 µM
inactive: CDK2 (gene 1017)

O=[N+]([O-])c1ccc(O)cc1
inactive: [9] | [2]

O=C(OCCOCCOC(=O)c1ccccc1)c1ccccc1
active: [10] 1.71 µM | [1] 15.3 µM | [2] 7.94 µM

NC(=O)N1C(=O)C(C(=O)c2cc(Cl)cs2)c2cc(F)c(Cl)cc21 (stereo not drawn)
active: [1] 15.7 µM | [4] 0.139 µM | [13] 12.2 µM | [8] 16.9 µM
inactive: [11] | [2] | [12]

Nc1cccc2c(N)cccc12
active: [10] 3.06 µM | [9] 3.62 µM | [1] 6.16 µM | [2] 3.08 µM | [3] 3.13 µM | [4] 19.5 µM
inactive: [8]

CC#C[C@]1(O)CC[C@H]2[C@@H]3CCC4=CC(=O)CCC4=C3[C@@H](c3ccc(N(C)C)cc3)C[C@@]21C
active: [1] 4.12 µM | [2] 3.91 µM | [8] 2.18 µM | [14] 4.97 µM
inactive: [13]

Oc1cc2ccccc2c2ccccc12
active: [10] 0.0278 µM | [9] 0.136 µM | [1] 0.235 µM | [11] 6.68 µM | [2] 0.872 µM | [12] 6.88 µM | Caspase-3 (Homo sapiens) 12.6 µM | [14] 14.1 µM
inactive: [15] | [16]

O=C(O)Cc1cc(I)c(Oc2cc(I)c(O)c(I)c2)c(I)c1
inactive: [11] | [2] | [4] | CDK2 (gene 1017) | [6] | [7] | [17]
active: [13] 11 µM | [8] 18.5 µM
